# Source: PubChem (National Center for Advancing Translational Sciences (NCATS))
# ATXN2 expr inh – reduces ATXN2 reporter expression in HEK-293 cells | HEK-293 ATXN2-luciferase reporter, luminescence, 24 h | Potency, µM (titrated, usually from 57 µM), without a hit: at the top dose activity change, negative = inhibition, usual class: inhibitors | 360,000 compounds, 0.72% hits | AID 1745845; also: % is scaled to controls: 0 for no effect and ±100 for the full control effect; nearly all actives have a fitted effect of over 55% in size
#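 qHTS (up to 57 uM final) was run with 24 h compound exposure of reporter cells at 37 °C. Each well was multiplexed: SteadyGlo luminescence measured ATXN2-luciferase expression after a fluorogenic Gly-Phe-AFC viability readout (25 uM final).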
# TGFb inhibitor – blocks TGF-b signaling; HepG2 CAGA-GFP TGF-b/SMAD3 reporter, GFP fluorescence, 18 h; TGF-beta stimulated, 500 pg/mL final; Potency, µM (titrated, usually from 46.1 µM), for the others: at the highest dose activity, negative = inhibition, usual class: inhibitors; 410,000 compounds, 1.2% hits; AID 588855; also: % is scaled to controls: 0 for no effect and ±100 for the full control effect; nearly all actives have a fitted effect of over 65% in size
#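 Cell-based qHTS in HEPG2 carrying a CAGA-GFP Smad reporter; compounds added before 500 pg/mL final TGF-beta, 18 h incubation at 37 degrees C, GFP fluorescence quantified per cell by imaging cytometry.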
# KB-V1 MDR tox – kills drug-selected multidrug resistant KB-V1 cells. KB-V1 MDR cells viability, CellTiter-Glo, 72 h. Potency, µM (titrated, usually from 46.1 µM), most hits filed as cytotoxic. 400,000 compounds, 3.4% hits. AID 1347076; also: % is scaled to controls: 0 for no effect and ±100 for the full control effect; nearly all actives have a fitted effect of over 60% in size
#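 Compound-treated KB-V1 multidrug-resistant cells, 72 h, 37 degrees C; viability by CellTiter-Glo. Fitted qHTS curves give the values.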
# KB-3-1 tox – kills parental KB-3-1 adenocarcinoma cells; KB-3-1 viability, CellTiter-Glo ATP luminescence, 72 h; Potency, µM (doses to about 46.1 µM), actives largely listed as cytotoxic; 400,000 compounds, 1.4% hits; also: % is scaled to controls: 0 for no effect and ±100 for the full control effect; nearly all actives have a fitted effect of over 60% in size
#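 Luminescent ATP read-out (CellTiter-Glo) measures survival of drug-naive KB-3-1 cells after 72 h compound exposure at 37 °C. Titration series was screened from lowest to highest concentration, with DMSO vehicle plates as background controls.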
# ATXN viability – cell viability loss in ATXN counter-screen. S2 cells (HEK-293 line with an ATXN2-luciferase reporter) viability, CellTiter-Fluor protease fluorescence, 24 h. Potency, µM (top dose mostly 56.7 µM), hits mostly cytotoxic. 400,000 compounds, 0.49% hits. AID 651635; also: nearly all actives have a fitted effect of over 40% in size
# HepG2 viability – kills HepG2 cells in TGF-b inhibitor counter-screen | HepG2 CAGA-GFP viability, ATP luminescence, 18 h | AID 588856 | Potency, µM (doses to about 46.1 µM), inactives show at the highest dose activity change, negative = cytotoxicity, hits mostly cytotoxic | 410,000 compounds, 0.76% hits
#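 CellTiter-Glo luminescence gave cytotoxicity after 18 hours at 37 degrees C. The cells were HepG2 CAGA-GFP in 1% FBS DMEM, stimulated with 500 pg/mL TGF-beta after compound addition. %Activity was normalised to no-cell wells (complete cell-killing) and DMSO (no toxicity), and curves were fitted and classified.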
# An asterisk follows results filed as active; i = inactive; ? = inconclusive; . = no result shown; ! = not active in a repeat; [ ] = dose if it differs, or a comment. A selection: hits, their analogues and other compounds. The true share with any hit is near 5.9%. Calls follow the shape of the dose curve; as a rule, active = well fitted curve in the direction sought with a large enough effect; inconclusive = small, poorly fitted or top-dose-only effect, or another doubt; inactive = no such curve, though single readings can be large; an effect the other way counts as inactive or inconclusive. Potency is read from the fitted curve at half-maximal effect.
SMILES,ATXN2 expr inh,TGFb inhibitor,KB-V1 MDR tox,KB-3-1 tox,ATXN viability,HepG2 viability
Cc1ccc(NC(=O)C(NS(=O)(=O)c2ccc3c(c2)CCC(=O)N3)c2ccccc2)cc1C (centres undefined),42.5%,?,i,i,i,-23.0%
Cc1ccc(SCC(=O)NC2CCS(=O)(=O)C2)cc1C (centres undefined),-8.2%,-2.3%,i,i,?,2.1%
COC(=O)c1sccc1NC(=O)c1ccc(C)cc1,-6.4%,-0.3%,i,i,i,0.4%
C=CCNc1nc(-c2sc(NC(=O)C(C)(C)C)nc2C)c(-n2cc(-c3ccccc3)nn2)s1,?,.,16.4µM*,?,?,.
O=C(N/N=C\c1ccc(-c2ccccc2[N+](=O)[O-])o1)C1COc2ccccc2O1 (centres undefined),-25.0%,2.5%,i,i,i,-0.3%
CSc1n[nH]c(-c2sccc2OCc2ccc(C)cc2)n1,-11.9%,-17.3%,16.4µM*,i,i,-18.0%
COc1ccc(C(C)C)cc1-c1cncc(NC(C)=O)n1,13.1%,-0.4%,i,i,i,-2.9%
CCOc1ccc(-c2cc(C(=O)Nc3ccc4c(c3)OCCO4)c3ccccc3n2)cc1,5.5%,?,?,18.4µM*,i,-48.0%
Cc1cc(N(C)C)cc(C)c1/C=C/c1cc[n+](C)c2ccccc12,.,8.91µM*,i,4.61µM*,.,-25.2%
Cc1cc(C)nc(/N=C(\N)Nc2ccc(S(N)(=O)=O)cc2)n1,-17.6%,3.0%,i,i,i,-2.3%
CCOC(=O)C1(Cc2cccc(OC)c2)CCN(Cc2cccn2-c2ccccn2)CC1,-0.2%,3.16µM*,i,i,i,2.0%
O=C(CSc1nc2ccc([N+](=O)[O-])cc2[nH]1)NC1CCCCCC1,-37.4%,?,13µM*,?,?,-17.7%
Cc1nn(CC(O)CN2c3ccccc3Sc3ccccc32)c(C)c1Br (centres undefined),0.2%,12.6µM*,?,i,i,-120.9%
CN(C)c1ccc(/C=C2/CCCc3c2nc2ccccc2c3C(=O)O)cc1,.,-23.3%,i,i,.,-0.7%
CCCN1C(=O)C2(c3ccccc31)c1c(oc3cc(C)c(C)cc3c1=O)C(=O)N2CCCOC (centres undefined),18.7%,-5.6%,i,i,i,3.0%
Cc1cc(NC(=O)C2CCN(S(=O)(=O)c3ccc4[nH]c(=O)oc4c3)CC2)ccc1Br,?,?,i,i,i,-15.3%
Cc1cc(OCCn2c(C3CC(=O)N(Cc4ccc(F)cc4)C3)nc3ccccc32)ccc1Cl (centres undefined),?,12.6µM*,i,i,.,-101.8%
CC1=C(C(=O)Nc2ccccc2C)C(c2ccccn2)n2ncnc2N1 (centres undefined),15.5%,3.3%,?,i,i,5.9%
O=C(NC[C@@H]1CCCN2CCCC[C@H]12)c1cnn(-c2nccc(-c3ccco3)n2)c1C1CC1,.,.,.,.,i,.
COc1ccc(OC)c(NC(=O)CN2CCC(C(=O)c3ccc(C)cc3)CC2)c1,0.0%,-28.3%,8.2µM*,?,i,-11.2%
C/C(=N/NC(=O)c1ccncc1)C(=O)O,8.0%,.,.,.,i,.
CC(=O)Nc1cccc(-c2ccnc3c2CC(C(=O)Nc2ccc4c(c2)OCO4)O3)c1 (centres undefined),-19.2%,-5.8%,i,5.17µM*,?,-8.4%
COc1ccc(-c2c(C#N)c(N)nc3c2CCCCCC3)cc1OC,-3.3%,-0.4%,i,i,i,0.9%
Cc1sc(NC(=O)/C=C/c2ccc3c(c2)OCO3)nc1-c1ccccc1,?,?,2.91µM*,1.3µM*,?,-1.4%
COc1ccc2c(c1)CC(NC(=O)Nc1ccc(Br)c(C)c1)CO2 (centres undefined),.,3.0%,i,i,.,1.8%
SMILES,ATXN2 expr inh,TGFb inhibitor,KB-V1 MDR tox,KB-3-1 tox,ATXN viability,HepG2 viability
CC1(C)OC2OC(C(=O)N/N=C/c3cc(Br)ccc3O)C3OC(C)(C)OC3C2O1 (centres undefined),?,-23.1%,9.2µM*,i,i,-10.5%
O=C(C1CCCCC1)N1CCOc2ccc(CN3CCN(Cc4ccccn4)CC3)cc2C1,.,.,.,.,i,.
O=[N+]([O-])c1c(NCCCO)cc(N2CCCCCC2)c2nonc12,-27.2%,?,i,i,?,-26.8%
CC1(C(=O)Nc2ccc(Cl)c(C(F)(F)F)c2)Cc2c(-c3cccc(C(N)=O)c3)ccnc2O1 (centres undefined),?,?,?,i,?,-59.0%
Brc1ccc(C2=Nn3c(nnc3-c3n[nH]c4c3CCC4)SC2)cc1,-5.0%,16.3%,1.16µM*,0.326µM*,?,-33.7%
CC(=O)Nc1cccc(C(=O)/C=C/c2ccc(C)cc2)c1,-4.7%,?,i,?,?,12.6µM*
Cc1ccc(NC(=O)CSc2nn(-c3ccccc3)c(=S)s2)cc1S(=O)(=O)N(C)C,-24.7%,?,6.51µM*,?,i,-20.4%
CN(C)[C@@H](CCOc1cccc2ccccc12)c1ccccc1,31.6µM*!,.,.,.,?,.
COc1ccc(OC)c(Nc2cc3ccccc3c(=O)[nH]2)c1,-12.6%,-19.1%,23.1µM*,4.11µM*,i,-37.7%
CC1(COc2ccc3c(c2)ncn3-c2ccc3cccc(N4CCC(N)CC4)c3n2)COC1,12.2µM*,.,.,.,.,.
O=C(/C(=C\c1ccccc1)c1nc2ccccc2[nH]1)c1ccc(Cl)cc1,?,?,?,?,.,-56.5%
CCOC(=O)[C@]12CCC=C1N(Cc1cccc3ccccc13)C(=O)[C@H](CC(=O)NCc1cccc3ccccc13)C2,3.3%,.,?,i,i,.
O=C1CN(C(=O)c2ccc(S(=O)(=O)N3CCCC3)cc2)C(c2ccccc2)c2cc(Br)ccc2N1 (centres undefined),-14.5%,?,i,?,?,-28.7%
O=C(NCCCN1CCN(c2ccccc2F)CC1)c1nnc(Cc2ccc(Cl)cc2Cl)o1,.,11.2µM*,.,.,.,-61.8%
COc1ccc(-c2c(C)nn3c(C(F)(F)F)cc(-c4ccc(Br)cc4)nc23)cc1,3.6%,-15.7%,i,i,i,-15.5%
COc1ccc2c(c1)c1c(c(=O)n(-c3cccc(C)c3)c(=O)n1CC(=O)N1CCCC1)n2C,-17.7%,-39.2%,i,i,i,0.1%
CC(=O)Nc1ccc(C(=O)N2CCCC(n3cc(C(=O)NCC(C)C)nn3)C2)cc1 (centres undefined),.,.,.,.,i,.
CCOC(=O)Cn1c(=N)n(CCOc2ccc(OC)cc2)c2ccccc21,0.2%,0.4%,?,i,i,-5.6%
